# Compound activity (PubChem)
# esBAF inh: inhibitors of esBAF chromatin remodeling in mouse ES cells | AID 602393 | Bmi1-luciferase knock-in reporter, 24 h; 100% = twice the neutral-well signal | 350,000 tested, 2% active | reporter increase, % at 12.5 µM; in the data active = activation above about 40%;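 also: 0% = median of the plate's neutral control wells and 100% = double that signal; a rise in the Bmi1 reporter signal indicates esBAF inhibition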
# MITF TRPM1 HTS: increases MITF-driven TRPM1 promoter luciferase signal. activation, % at 12.5 µM. SK-MEL-5 TRPM1-promoter luciferase, 24 h; % of positive control, neutral wells = 0. 300,000 tested, 0.75% active. AID 588334;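 active = mean activation of at least 80% with every replicate also reaching 80%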;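 also: 0% = neutral control wells and 100% = parthenolide positive control wells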
# AHR activator: activators of human aryl hydrocarbon receptor. AHR-responsive luciferase reporter cells, luminescence. activation, % at 5 µM. AID 2796. 320,000 tested, 2.5% active; in the data active = activation above about 47%;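 also: 0% = vehicle wells and 100% = reference agonist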
# GAA850 FXN act: frataxin GAA850 promoter activation. HEK293 lucGAA850 FXN promoter luciferase reporter, 24 h; percent of 10 µM SAHA response. 360,000 tested, 0.56% active. activation, % at 6 µM;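 active = activation above the average of all compounds screened plus 3 SD, cutoff fixed separately per campaign, cut at about 7.5% in these data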;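 also: 0% = DMSO wells and 100% = 10 µM SAHA wells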
# Wnt act: Wnt/beta-catenin pathway activation; Wnt/beta-catenin reporter cell assay, activator, plate reader; activation, % at 9.35 µM; 300,000 tested, 1.2% active; AID 743398; in the data active = activation above about 30%, passing the limit was not always enough;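 also: 0% = neutral control wells and 100% = positive control wells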
# The depositor's hits bear a star; ? = inconclusive; nt = no result shown. Rows were chosen to be rich in hits. Some 4.2% of all compounds tested hit in one or more screens of this group.
SMILES,esBAF inh,MITF TRPM1 HTS,AHR activator,GAA850 FXN act,Wnt act
O=C(Nc1ccc2c(c1)OCO2)N[C@@H]1CC[C@H](CCNC(=O)C2CCC2)O[C@@H]1CO,2,nt,nt,nt,nt
S=C(c1ccc(-c2ccc(Cl)cc2Cl)o1)N1CCCC1,nt,nt,4,3,33*
COc1ccc(/C=N/Nc2ncnc3sc(C)c(C)c23)cc1,nt,33,62*,4,nt
C[C@@H]1CCCCO[C@H](CN(C)Cc2ccncc2)[C@H](C)CN([C@@H](C)CO)C(=O)c2cc(NS(C)(=O)=O)ccc2O1,2,nt,nt,nt,nt
COC(=O)c1cccc(NC(=O)c2cccc(-n3cnnn3)c2)c1,-6,nt,nt,-1,-2
COc1ccc(S(=O)(=O)Nc2ccc3c(c2)[C@H]2C[C@H](CC(=O)O)O[C@@H](CO)[C@H]2O3)cc1,-1,nt,nt,nt,nt
COc1ccc2c(C)nc(Nc3nc(C)c(C)c(=O)[nH]3)nc2c1,176*,nt,-7,-17,nt
CO[C@@H]1CN(C)C(=O)c2cc(NC(=O)c3cccc(F)c3)ccc2OC[C@H](C)N(CC2CC2)C[C@@H]1C,2,nt,nt,nt,nt
CN(C)c1ccc(NC(=O)Nc2cccc3ccccc23)cc1,39,64,34,5,17
CCOc1ccccc1NC(=O)c1ccc2c(c1)C(=O)N(CC(C)C)C2=O,-5,1,50*,0,-1
COc1ccc(C)cc1NC(=O)C(=O)NCc1ccncc1,3,-2,50*,-2,nt
CC(=O)c1c(C)[nH]c(C(=O)CSc2nnc(-c3ccco3)n2Cc2ccccc2)c1C,10,5,69*,-3,nt
CCNC(=O)C[C@@H]1CC[C@@H]2[C@H](COc3ccc(NC(=O)Nc4ccccc4F)cc3C(=O)N2C)O1,-1,nt,nt,nt,nt
C[C@H]1CN([C@@H](C)CO)C(=O)c2cccc(NC(=O)c3cnccn3)c2O[C@@H]1CN(C)C(=O)Nc1ccccc1,0,nt,nt,nt,nt
CC(C)c1ccc2oc(-c3cc(N)ccc3O)nc2c1,-52,nt,70*,-5,nt
COc1ccccc1OCC(=O)Nc1nc(C)c(C)s1,30,85*,9,5,35*
O=C(Nc1cccc(-c2cn3c(n2)SCC3)c1)c1ccc2c(c1)OCO2,49*,19,50*,1,9
COC(=O)c1ccc(NC(=O)Nc2ccc(F)cc2)cc1,60*,64,-4,0,nt
Cc1ccnc(SCC(=O)c2ccc(Br)s2)n1,-1,42,-2,2,nt
CCCCC(=O)Nc1nn(CCC)c2nc3ccccc3cc12,-3,-4,47*,-1,nt
O=C(O)[C@@H]1[C@@H](CO)[C@@H]2Cn3c(ccc(-c4ccc(F)cc4)c3=O)[C@@H]2N1CCc1ccccc1,-2,nt,nt,nt,nt
COc1cc(OC)cc(-c2sc3ccc(OC)cc3c2C#CCCO)c1,-12,-6,30,4,-2
COc1cccc2cc(C(=O)OCC(=O)N3CC(C)OC(C)C3)c(=O)oc12 (stereo not given),64*,63,10,2,-2
CCc1sc(NC(C)=O)nc1-c1ccccc1,0,21,12,1,nt
O=C(CNC(=O)c1ccc(Br)cc1)NCC(=O)OCc1ccc(Cl)cc1,9,-15,2,1,-2
SMILES,esBAF inh,MITF TRPM1 HTS,AHR activator,GAA850 FXN act,Wnt act
COc1cc(C)ccc1OCc1cc(C(=O)NC(C)Cn2cncn2)no1 (stereo not given),78*,123*,21,7,19
O=C(c1cc2ccccc2oc1=O)N(Cc1cccc(Br)c1)C1CCS(=O)(=O)C1 (stereo not given),24,11,1,3,0
CCC(=O)Nc1nc2ccc3sc(C)nc3c2s1,nt,1,69*,-6,4
CNC[C@@H]1Oc2c(NC(=O)Nc3ccc(OC)cc3)cccc2C(=O)N([C@H](C)CO)C[C@H]1C,-1,nt,nt,nt,nt
O=C(CN(C(=O)c1csnn1)c1ccc(F)cc1)NCc1ccc2c(c1)OCO2,50*,nt,0,0,2
Cc1ccc(CN2CCN(C3CCCC3)C(CCO)C2)s1 (stereo not given),-1,8,1,2,31*
Nc1cc(C(=O)c2ccccc2)ccc1N1CCOCC1,52*,nt,30,3,?
CN(CC(=O)Nc1ccc(N2CCOCC2)cc1)CC(=O)Nc1ccc(N2CCOCC2)cc1,-6,5,52*,0,1
Cn1c(C(=O)N2CCc3ccccc3C2)cc2oc3ccccc3c21,55*,61,2,2,3
C[C@@H]1CN([C@@H](C)CO)C(=O)CCCn2cc(nn2)CO[C@@H]1CN(C)S(C)(=O)=O,1,nt,nt,nt,nt
